Screening results (PubChem)
This is a sample that favours compounds with a hit; in the whole collection about 14% have one here.
Pf growth 48h: P. falciparum growth inhibition at 48 hours (one generation). P. falciparum luciferase growth in erythrocytes, 48 h. Potency, µM (highest dose often 28.7 µM), inactives show at the highest dose activity change, negative = inhibition, actives largely listed as inhibitors. 5.9% of 310,000 active; also: potency is read from the fitted curve at half-maximal effect
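Luminescence readout; reporter = integrated firefly luciferase in P. falciparum. RBC culture at 2% hematocrit, 0.1% parasitemia final, 37 C/5% CO2; decreased signal taken as growth inhibition.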
HCMV inh: inhibitors of human cytomegalovirus. HFF cells, HCMV-luciferase reporter, 72 h; stronger effect = lower value. activity change, negative = inhibition, % at 57.5 µM. 4.5% of 410,000 active. AID 1259415; in the data active = activity change below about -60%; inconclusive = no clear call, values can overlap the other calls; inactive = above about -39%
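Luciferase read-out from HCMV-luciferase-infected HFFs (MOI 1 PFU/cell) 72 h post infection at 37C; compounds added after 16 h cell attachment; activity normalized between buffer-only basal and Salinomycin (10uM) inhibitor controls.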
Pf growth 96h: P. falciparum growth inhibition at 96 hour, primary screen for plastid delayed-death inhibitors; P. falciparum luciferase reporter growth, 96 h; 6.9% of 320,000 active; Potency, µM (series often up to 28.7 µM), for inactives: at the top dose activity change, negative = inhibition, usual class: inhibitors; also: potency is read from the fitted curve at half-maximal effect
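Luminescence readout: decreased luciferase signal marks inhibited growth of reporter-expressing P. falciparum in infected red cells (2% hematocrit, 0.05% parasitemia final), exposed to compound two generations (96 h, 37 C, 5% CO2).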
FBPA Giardia inh: inhibitors of Giardia lamblia fructose-1,6-bisphosphate aldolase | 0.71% of 290,000 active | purified Giardia FBPA | Potency, µM (top dose mostly 59.6 µM), inactives show top-dose activity, negative = inhibition, most hits filed as inhibitors; also: potency is read from the fitted curve at half-maximal effect; nearly all actives have a fitted effect of over 55% in size
Target sequence (A8B2U2 whole entry, looked up): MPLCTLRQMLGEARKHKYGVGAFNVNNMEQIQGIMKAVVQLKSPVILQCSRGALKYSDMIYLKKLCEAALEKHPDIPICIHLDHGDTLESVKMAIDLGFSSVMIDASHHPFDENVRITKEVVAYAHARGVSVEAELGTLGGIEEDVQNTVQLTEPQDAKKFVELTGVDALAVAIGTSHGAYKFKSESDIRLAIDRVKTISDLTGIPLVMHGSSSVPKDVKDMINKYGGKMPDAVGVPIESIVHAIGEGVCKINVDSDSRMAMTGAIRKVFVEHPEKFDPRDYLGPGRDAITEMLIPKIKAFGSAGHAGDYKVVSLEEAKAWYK
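Giardia FBPA (40 nM reagent) was preincubated 10 min at RT with compound (up to 57.5 uM final), then substrate plus GAPDH/TPI/NAD/arsenate coupling system with diaphorase/resazurin was added; resorufin fluorescence (525/598 nm) was read after 20 min.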
Sm TGR inh: inhibitors of Schistosoma mansoni thioredoxin glutathione reductase; Q962Y6; Potency, µM (doses to about 114 µM), for the others: at the top dose activity change, negative = inhibition, actives largely listed as inhibitors; 3% of 360,000 active; purified TGR, DTNB reduction, TNB absorbance 405 nm; also: potency is read from the fitted curve at half-maximal effect; nearly all actives have a fitted effect of over 60% in size
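Kinetic colorimetric format: TGR-catalysed, NADPH-driven DTNB reduction monitored via TNB absorbance. Enzyme dispensed at 20 nM; compound exposure 15 min at room temperature before reaction start.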
Numbers without * were called inactive; [ ] = another dose, or the depositor's remark. Unless noted, calls follow the shape of the dose curve; as a rule, active = well fitted curve in the direction sought with a large enough effect; inconclusive = small, poorly fitted or top-dose-only effect, or another doubt; inactive = no such curve, though single readings can be large; an effect the other way counts as inactive or inconclusive. % is scaled to controls: 0 for no effect and ±100 for the full control effect.

O=C(C1=C[C@H](c2ccc(Br)cc2)C[C@H](OCCCCO)O1)N1CCN(Cc2ccc3c(c2)OCO3)CC1 was read as Pf growth 48h 1.5µM*, Pf growth 96h 4.1µM*, FBPA Giardia inh -9% and Sm TGR inh -10%.
`CC(=O)c1cccc(-c2ccc3c(c2)C(C)(Cc2ccc(S(C)(=O)=O)cc2)C(=O)N3)c1` (stereo not given) gave HCMV inh 45.
COc1ccc(-n2nc(C(=O)NCc3ccco3)c3c4ccccc4n(C)c3c2=O)cc1 was read as Pf growth 48h 29%, HCMV inh 7, Pf growth 96h 31%, FBPA Giardia inh 1% and Sm TGR inh 1%.
CCc1ccc(CN(C)C(=O)c2cc(COc3ccc(OC)cc3Cl)on2)nc1 was read as Pf growth 48h 29%, HCMV inh 72, Pf growth 96h 7%, FBPA Giardia inh -1% and Sm TGR inh -8%.
`COc1ccc(/C=C(\C#N)C(=O)C(C)(C)n2cncn2)cc1` gave Pf growth 48h 29%, HCMV inh -35, Pf growth 96h 3.7µM*, FBPA Giardia inh -4% and Sm TGR inh 6%.
`OCCC1CN(Cc2cc3c(cc2Cl)OCO3)CCN1Cc1ccccc1` (stereo not given) gave Pf growth 48h inconclusive, HCMV inh -13, Pf growth 96h 10µM*, FBPA Giardia inh 2% and Sm TGR inh -12%.
For CCCc1cc(=O)oc2cc(C)cc(OCC(=O)Nc3cccnc3)c12 the results were Pf growth 48h 0.15µM*, HCMV inh active, Pf growth 96h 0.093µM*, FBPA Giardia inh 2% and Sm TGR inh 0%.
`CC(C)([CH2][Sn]([CH2]C(C)(C)c1ccccc1)([CH2]C(C)(C)c1ccccc1)[O][Sn]([CH2]C(C)(C)c1ccccc1)([CH2]C(C)(C)c1ccccc1)[CH2]C(C)(C)c1ccccc1)c1ccccc1` gave FBPA Giardia inh 3%.
Screening Cc1conc1NC(c1cccs1)c1ccc2cccnc2c1O (stereo not given) returned Pf growth 48h 1.9µM*, Pf growth 96h 6.6µM*, FBPA Giardia inh 4% and Sm TGR inh inconclusive.
For CCOc1ccc(CCNC(=O)C2CC(=O)N(CCc3ccc(OC)c(OC)c3)C2)cc1OCC (stereo not given) the results were Pf growth 48h -26%, HCMV inh -14, Pf growth 96h inconclusive and Sm TGR inh -2%.
`O=C(NCCc1ccccc1)C1CCCN(c2cnccn2)C1` (stereo not given) gave Pf growth 48h -11%, HCMV inh 22, Pf growth 96h 19% and Sm TGR inh 7%.
Clc1ccccc1-c1nn2c(-c3ccccn3)nnc2s1 was read as Pf growth 48h 8.3µM*, HCMV inh -39, Pf growth 96h -16%, FBPA Giardia inh 9% and Sm TGR inh -3%.
Screening CC(C)OCCCn1c(=O)c2ccccc2n2c(CCC(=O)O)nnc12 returned HCMV inh -18, Pf growth 96h 1.7µM*, FBPA Giardia inh -10% and Sm TGR inh -2%.
COc1ccc(-c2oc3ncn4nc(-c5cccc(C)c5)nc4c3c2-c2ccc(OC)cc2)cc1 was read as HCMV inh -4 and Sm TGR inh 4%.
`CCCCn1c(N)c(N(CCC(C)C)C(=O)c2cc(-c3ccco3)nc3ccccc23)c(=O)[nH]c1=O` gave Pf growth 48h inconclusive, HCMV inh -39, Pf growth 96h -18% and Sm TGR inh -14%.
Screening COC(=O)c1ccc(NC(c2ccc(Cl)cc2)P(=O)(OC)OC)cc1 (stereo not given) returned Pf growth 48h 20%, HCMV inh inconclusive, Pf growth 96h 5%, FBPA Giardia inh 0% and Sm TGR inh -8%.
`O=C(CN1C(=O)c2cccc([N+](=O)[O-])c2C1=O)NCc1ccccc1` gave HCMV inh 3, Pf growth 96h 19%, FBPA Giardia inh -3% and Sm TGR inh 2%.
